# Tests used:
# Assay in all cases: cross-link between two proteins; cross-linking mass spectrometry
# [1] = biological target: Large ribosomal subunit protein uL13B (UniProt P26785)
# [2] = biological target: Large ribosomal subunit protein eL37A (UniProt P49166)
# [3] = biological target: Large ribosomal subunit protein eL14A (UniProt P36105)
# [4] = biological target: Proteasome-interacting protein CIC1 (UniProt P38779)
# [5] = biological target: Large ribosomal subunit protein eL32 (UniProt P38061)
# Sequence of Large ribosomal subunit protein eL32 (P38061 whole entry): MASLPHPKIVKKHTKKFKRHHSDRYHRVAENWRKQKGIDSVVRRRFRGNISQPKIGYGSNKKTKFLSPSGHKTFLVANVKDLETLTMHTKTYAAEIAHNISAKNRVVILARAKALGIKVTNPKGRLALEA
# [6] = biological target: Ribosome biogenesis protein ALB1 (UniProt P47019)
# Sequence of Ribosome biogenesis protein ALB1 (P47019 whole entry): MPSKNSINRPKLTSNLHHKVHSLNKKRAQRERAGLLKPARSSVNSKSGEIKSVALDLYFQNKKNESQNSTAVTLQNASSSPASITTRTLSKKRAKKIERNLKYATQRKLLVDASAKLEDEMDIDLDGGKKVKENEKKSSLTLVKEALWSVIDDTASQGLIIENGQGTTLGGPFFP
# Large subunit GTPase 1 = Large subunit GTPase 1 (UniProt P53145)
# Sequence of Large subunit GTPase 1 (P53145 whole entry): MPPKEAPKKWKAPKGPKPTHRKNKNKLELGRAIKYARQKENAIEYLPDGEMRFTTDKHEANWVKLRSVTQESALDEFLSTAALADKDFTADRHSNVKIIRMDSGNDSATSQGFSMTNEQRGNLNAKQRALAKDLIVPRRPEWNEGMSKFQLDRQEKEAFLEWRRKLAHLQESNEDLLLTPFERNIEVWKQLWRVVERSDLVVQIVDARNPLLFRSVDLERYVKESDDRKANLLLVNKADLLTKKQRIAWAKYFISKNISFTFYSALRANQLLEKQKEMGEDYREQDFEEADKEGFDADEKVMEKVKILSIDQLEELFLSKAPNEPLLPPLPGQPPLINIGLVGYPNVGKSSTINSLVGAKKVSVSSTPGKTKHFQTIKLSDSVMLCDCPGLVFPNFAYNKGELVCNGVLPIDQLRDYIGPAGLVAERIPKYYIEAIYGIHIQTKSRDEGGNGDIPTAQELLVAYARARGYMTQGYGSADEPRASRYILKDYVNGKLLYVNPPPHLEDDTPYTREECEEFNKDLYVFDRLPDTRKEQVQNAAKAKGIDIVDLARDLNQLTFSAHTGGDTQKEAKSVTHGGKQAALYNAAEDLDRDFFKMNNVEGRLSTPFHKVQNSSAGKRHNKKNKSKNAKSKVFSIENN
# [7] = biological target: Shuttling pre-60S factor ECM1 (UniProt P39715)
# Sequence of Shuttling pre-60S factor ECM1 (P39715 whole entry): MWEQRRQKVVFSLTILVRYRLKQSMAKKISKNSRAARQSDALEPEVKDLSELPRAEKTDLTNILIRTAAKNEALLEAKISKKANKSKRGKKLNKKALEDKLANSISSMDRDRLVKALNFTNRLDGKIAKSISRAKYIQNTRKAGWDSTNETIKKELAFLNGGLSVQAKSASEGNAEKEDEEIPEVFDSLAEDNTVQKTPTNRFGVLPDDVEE
# [8] = biological target: Probable metalloprotease ARX1 (UniProt Q03862)
# Sequence of Probable metalloprotease ARX1 (Q03862 whole entry): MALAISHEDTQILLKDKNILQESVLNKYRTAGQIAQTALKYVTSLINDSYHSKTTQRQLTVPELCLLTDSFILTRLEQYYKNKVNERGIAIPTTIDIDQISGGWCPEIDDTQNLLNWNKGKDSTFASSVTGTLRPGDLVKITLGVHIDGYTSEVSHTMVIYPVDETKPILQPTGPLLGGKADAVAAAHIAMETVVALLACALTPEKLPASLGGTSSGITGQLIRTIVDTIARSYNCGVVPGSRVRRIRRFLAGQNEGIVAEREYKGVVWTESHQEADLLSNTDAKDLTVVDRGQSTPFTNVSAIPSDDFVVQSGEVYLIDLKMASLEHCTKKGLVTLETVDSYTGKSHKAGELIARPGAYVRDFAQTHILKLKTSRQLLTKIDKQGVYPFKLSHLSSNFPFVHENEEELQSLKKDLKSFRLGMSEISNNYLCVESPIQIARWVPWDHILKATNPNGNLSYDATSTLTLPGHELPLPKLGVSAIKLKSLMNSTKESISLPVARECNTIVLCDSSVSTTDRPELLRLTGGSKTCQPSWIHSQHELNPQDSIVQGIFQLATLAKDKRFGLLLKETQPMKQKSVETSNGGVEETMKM
# [9] = biological target: Large ribosomal subunit protein uL2A (UniProt P0CX45)
# Sequence of Large ribosomal subunit protein uL2A (P0CX45 whole entry): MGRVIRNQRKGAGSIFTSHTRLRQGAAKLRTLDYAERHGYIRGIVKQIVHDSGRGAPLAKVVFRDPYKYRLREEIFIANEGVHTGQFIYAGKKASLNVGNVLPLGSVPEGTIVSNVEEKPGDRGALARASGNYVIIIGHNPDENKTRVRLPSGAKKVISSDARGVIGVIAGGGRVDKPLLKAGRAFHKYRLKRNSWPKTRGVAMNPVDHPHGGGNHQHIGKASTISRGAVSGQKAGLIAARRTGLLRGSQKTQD
# Sequence of Large ribosomal subunit protein uL13A, P26784 (P26784 whole entry): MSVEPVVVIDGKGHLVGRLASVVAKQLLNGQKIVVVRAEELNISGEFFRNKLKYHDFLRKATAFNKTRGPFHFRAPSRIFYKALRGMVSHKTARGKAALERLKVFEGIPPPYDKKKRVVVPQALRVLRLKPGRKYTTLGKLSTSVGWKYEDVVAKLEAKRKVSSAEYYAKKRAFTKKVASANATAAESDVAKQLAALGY
# Sequence of Large ribosomal subunit protein uL2A, P0CX45 (P0CX45 whole entry): as the sequence (P0CX45 whole entry) above
# Sequence of Large ribosomal subunit protein eL14A (P36105 whole entry): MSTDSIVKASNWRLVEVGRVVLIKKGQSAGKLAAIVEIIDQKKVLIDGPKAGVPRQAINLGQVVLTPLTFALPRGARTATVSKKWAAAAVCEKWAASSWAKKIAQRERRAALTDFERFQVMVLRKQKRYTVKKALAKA
# Sequence of Large ribosomal subunit protein eL32, P38061 (P38061 whole entry): as the sequence (P38061 whole entry) above
# Sequence of Large ribosomal subunit protein uL13B (P26785 whole entry): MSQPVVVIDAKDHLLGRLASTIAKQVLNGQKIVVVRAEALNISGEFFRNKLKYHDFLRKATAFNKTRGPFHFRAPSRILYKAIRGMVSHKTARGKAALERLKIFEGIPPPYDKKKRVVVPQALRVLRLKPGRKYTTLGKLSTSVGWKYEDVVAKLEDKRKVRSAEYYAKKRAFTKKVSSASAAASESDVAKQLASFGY
# Sequence of Large ribosomal subunit protein uL14A, P0CX41 (P0CX41 whole entry): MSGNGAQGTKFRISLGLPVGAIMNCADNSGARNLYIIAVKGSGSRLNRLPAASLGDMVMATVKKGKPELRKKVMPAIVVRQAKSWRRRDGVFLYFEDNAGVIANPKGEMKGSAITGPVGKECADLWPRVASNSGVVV
# Sequence of Large ribosomal subunit protein eL15A, P05748 (P05748 whole entry): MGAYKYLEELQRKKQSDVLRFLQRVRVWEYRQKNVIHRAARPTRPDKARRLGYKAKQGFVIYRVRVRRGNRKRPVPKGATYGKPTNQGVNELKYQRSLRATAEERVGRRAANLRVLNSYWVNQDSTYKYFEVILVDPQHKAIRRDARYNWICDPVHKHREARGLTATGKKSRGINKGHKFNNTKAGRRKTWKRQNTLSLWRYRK
# Sequence of Proteasome-interacting protein CIC1 (P38779 whole entry): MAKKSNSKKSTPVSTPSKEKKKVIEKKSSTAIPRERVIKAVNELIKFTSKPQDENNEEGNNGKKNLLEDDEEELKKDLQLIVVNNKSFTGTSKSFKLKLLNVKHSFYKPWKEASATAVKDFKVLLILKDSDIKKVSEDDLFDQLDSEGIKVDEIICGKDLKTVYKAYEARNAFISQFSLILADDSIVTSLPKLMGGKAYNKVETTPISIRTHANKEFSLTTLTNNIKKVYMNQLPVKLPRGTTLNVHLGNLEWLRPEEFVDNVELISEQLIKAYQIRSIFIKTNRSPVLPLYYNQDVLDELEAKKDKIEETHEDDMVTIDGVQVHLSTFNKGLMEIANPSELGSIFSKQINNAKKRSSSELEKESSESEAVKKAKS
# Sequence of Large ribosomal subunit protein eL37A (P49166 whole entry): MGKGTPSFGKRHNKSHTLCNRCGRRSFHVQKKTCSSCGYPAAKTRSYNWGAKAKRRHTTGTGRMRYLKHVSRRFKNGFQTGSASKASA
substance,measurement,setting,value
"Large ribosomal subunit protein eL15A, P05748",listed as a hit,[1],yes
"Large ribosomal subunit protein uL29A, P0CX84",listed as a hit,[2],yes
"Large ribosomal subunit protein uL13A, P26784",listed as a hit,[3],yes
same,listed as a hit,[4],yes
"27S pre-rRNA (guanosine(2922)-2'-O)-methyltransferase, P25582",listed as a hit,[5],yes
"Large ribosomal subunit protein eL32, P38061",listed as a hit,[6],yes
"Large ribosomal subunit protein uL2A, P0CX45",listed as a hit,Large subunit GTPase 1,yes
same,listed as a hit,[7],yes
"Cytoplasmic 60S subunit biogenesis factor REI1, P38344",listed as a hit,[8],yes
"Large ribosomal subunit protein uL14A, P0CX41",listed as a hit,[9],yes

# From article PMC6579518
